The list is not random: actives were taken first. Their share in the collection is about 7.4%.
FLuc counter = firefly luciferase modulation, counter-screen for miR-21 project; purified FLuc, Km substrates, luminescence inhibition; AID 588342; 6.9% of 360,000 active; Potency, µM (titrated, usually from 57.5 µM), without a hit: at the highest dose activity change, negative = inhibition, actives largely listed as inhibitors; P08659;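 also: plate controls were vehicle for no effect and reference inhibitor for full effect; nearly all actives have a fitted effect of over 55% in size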
Target sequence (P08659 whole entry, looked up): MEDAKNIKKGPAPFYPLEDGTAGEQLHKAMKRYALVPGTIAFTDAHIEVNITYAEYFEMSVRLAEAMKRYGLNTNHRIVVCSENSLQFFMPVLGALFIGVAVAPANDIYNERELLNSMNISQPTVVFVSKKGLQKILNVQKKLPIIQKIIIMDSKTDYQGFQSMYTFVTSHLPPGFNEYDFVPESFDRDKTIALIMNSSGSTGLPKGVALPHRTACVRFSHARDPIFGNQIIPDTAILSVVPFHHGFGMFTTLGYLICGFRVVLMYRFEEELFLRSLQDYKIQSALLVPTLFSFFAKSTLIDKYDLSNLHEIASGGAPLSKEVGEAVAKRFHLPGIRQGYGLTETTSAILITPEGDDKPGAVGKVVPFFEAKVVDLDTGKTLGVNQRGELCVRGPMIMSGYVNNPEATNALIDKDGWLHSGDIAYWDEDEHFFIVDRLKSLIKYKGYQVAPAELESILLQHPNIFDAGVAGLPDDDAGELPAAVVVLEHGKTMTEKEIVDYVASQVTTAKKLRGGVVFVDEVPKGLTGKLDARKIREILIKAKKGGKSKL
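Purified P. pyralis luciferase (10nM final) with 10uM D-luciferin and 10uM ATP (Km levels) in 50mM Tris acetate pH 7.5, 10mM Mg acetate, 0.01% Tween-20, 0.05% BSA; qHTS 6-point titration, ~60 µM downward; luminescence read.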
Rab9 promoter act = Rab9 promoter activation. Huh7 Rab9 promoter-luciferase reporter, luminescence, 24 h. Potency, µM (highest dose often 9.22 µM), without a hit: at the top dose activation, negative = inhibition, most hits filed as activators. 2.8% of 320,000 active; also: % of control where 0% means no effect; nearly all actives have a fitted effect of over 60% in size
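Luciferase signal after 10 min detection reagent at ambient indicates Rab9 promoter upregulation; stably transfected Huh7 cells were treated 24 h with compound in DMSO at 37 °C, 5% CO2.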
ELG1 genotox = inducers of genotoxicity in HEK293T ELG1-luciferase cells; 1.3% of 330,000 active; AID 504466; Potency, µM (titrated, usually from 46 µM), inactives show top-dose activity change, positive = activation, usual class: activators; HEK293T ELG1-luciferase reporter, luminescence, 16 h; also: % of control where 0% means no effect; nearly all actives have a fitted effect of over 60% in size
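Luminescence read-out: rising ELG1-luciferase signal, reflecting elevated ELG1 protein under genetic stress, flags genotoxic compounds. Cells were treated for 16 hr at 37 °C before ONE-Glo detection.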
NPC1 promoter act = activators of NPC1 promoter; Potency, µM (doses to about 9.22 µM), for inactives: at the top dose activation, hits mostly activators; 2.4% of 320,000 active; Huh7 NPC1 promoter luciferase reporter, 24 h; AID 485313; also: % of control where 0% means no effect; nearly all actives have a fitted effect of over 60% in size
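Stable NPC1-promoter luciferase Huh7 line; cpd (DMSO) 24 h, 37 °C, 5% CO2; Amplite luciferase reagent 10 min RT; luminescence readout. qHTS format.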
SMN2 splice enh = SMN2 splice variant enhancement; HEK293 SMN2-luciferase splicing reporter, luminescence, 30-36 h; Potency, µM (highest dose often 46.1 µM), for the others: at the top dose activity change, positive = activation, most hits filed as activators; 2.8% of 210,000 active; AID 1458; also: % of control where 0% means no effect; nearly all actives have a fitted effect of over 55% in size
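HEK293 cells carry an SMN2 minigene-luciferase reporter in which exon 7 inclusion puts luciferase in frame. Cells were seeded at 2000 cells/well, attached for 10-12 hours, then exposed to compounds for 30-36 hours at 37C before ONE-Glo luminescence.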
An asterisk follows results filed as active; u = inconclusive; x = not tested or not shown; [ ] = dose if it differs, or a comment. Calls follow the shape of the dose curve; as a rule, active = well fitted curve in the direction sought with a large enough effect; inconclusive = small, poorly fitted or top-dose-only effect, or another doubt; inactive = no such curve, though single readings can be large; an effect the other way counts as inactive or inconclusive. Potency is read from the fitted curve at half-maximal effect.

SMILES	FLuc counter	Rab9 promoter act	ELG1 genotox	NPC1 promoter act	SMN2 splice enh
Cc1ccc(Cl)cc1NC(C#N)c1ccccc1 (stereo not given)	4%	2%	2%	0%	x
O=C1COc2ccc(OCc3ccc(F)cc3)cc21	4.3µM*	1.1µM*	u	1.4µM*	11µM*
CCCC(=O)Nc1ccc(NC(=O)c2ccco2)c(OC)c1	15µM*	u	u	u	u
Cc1sc(NC(=S)NC(=O)c2ccco2)c(C#N)c1C	2.7µM*	u	u	0%	x
O=c1c2c3c(sc2nc2sc(C4CC4)nn12)CCCC3	3µM*	4µM*	5.8µM*	2.5µM*	7.9µM*
Nn1c(-c2cccs2)nc2sc3c(c2c1=O)CCCC3	2.4µM*	6.3µM*	2.3µM*	1%	6.3µM*
CC(C)c1ccc(/C=C2\SC(=S)N(CC(=O)NCCCN3CCOCC3)C2=O)cc1	1.3µM*	0%	u	6%	x
COC(=O)NC(/C=C/c1ccccc1)C(C(C)=O)C(=O)OC (stereo not given)	x	x	x	x	-7%
Cc1ccc(-c2ccc(OCC(=O)N3CCOCC3)cc2)cc1	19µM*	18%	u	16%	-2%
C/C=C/c1ccc(OCCOc2ccc(C=O)cc2)c(OC)c1	-12%	-1%	4%	1%	-2%
O=S(=O)(Nc1cccc(-c2ccc(N3CCCC3)nn2)c1)c1cc(F)ccc1F	6µM*	x	x	x	x
NC(=O)c1ccsc1NC(=O)COC(=O)/C=C/c1ccccc1	11µM*	0%	-17%	7%	x
Cc1cccc(C)c1Nc1nc2ccccc2o1	5%	-3%	-7%	-2%	-15%
CCc1cccc(NC(=O)C(Cc2ccccc2)NS(=O)(=O)c2ccc3c(c2)oc(=O)n3C)c1 (stereo not given)	0%	x	x	x	-14%
Cc1nn(-c2ccccc2)c(Cl)c1/C=N/NC(=O)c1ccc(NS(=O)(=O)c2cccs2)cc1	0.85µM*	u	u	u	13µM*
COc1cccc(CNC(=O)Cn2nc(N3CCN(c4ccccc4OC)CC3)ccc2=O)c1	-3%	x	x	x	x
Cc1ccc(C(=O)NCC(=O)Nc2ccc3c(c2)OCCO3)cc1	-5%	12%	1%	-4%	x
COc1ccccc1N1Cc2ccc(OC)c(OC)c2C1=O	-13%	2%	5%	0%	x
O=C(NCc1ccccc1)Nc1cccn(Cc2c(F)cccc2Cl)c1=O	13µM*	-9%	-1%	-11%	-26%
Fc1ccc(/C=N/Nc2ncnc3nc[nH]c23)cc1F	u	28%	21µM*	30%	u
Nc1nc(CSc2ncccn2)nc(Nc2ccccc2)n1	24µM*	4µM*	u	4.5µM*	14µM*
COc1ccc(-n2c(N)c(C(=O)NCc3ccco3)sc2=S)cc1	-2%	4.5µM*	u	-1%	-2%
CSc1cccc(N2CC(C(=O)N3CCN(S(=O)(=O)c4ccccc4Cl)CC3)CC2=O)c1 (stereo not given)	x	x	-5%	x	x
CC(=O)Oc1ccc(-c2nc3cc(Cl)ccc3c(=O)o2)cc1	-11%	6%	-3%	-4%	x
Clc1ccc(Nc2nc(C3CC3)cs2)cc1	7.6µM*	1.6µM*	6.5µM*	3.2µM*	11µM*
SMILES	FLuc counter	Rab9 promoter act	ELG1 genotox	NPC1 promoter act	SMN2 splice enh
CCOC(=O)CSc1nc(N)nc(C)c1Cl	24µM*	-2%	-4%	1%	x
COc1ccc(-c2coc3cc(O)ccc3c2=O)cc1OC	19µM*	u	u	u	28%
Cc1nn(Cc2c(Cl)cccc2Cl)c(C)c1NC(=O)c1cc(C(C)C)on1	-1%	0%	-4%	1%	3.5µM*
Brc1ccc(/C=C/C=N/Nc2nc3ccccc3s2)cc1	9.5µM*	x	2%	u	-18%
COC(=O)C(C)Nc1cccc(Br)c1 (stereo not given)	1%	-1%	0%	-1%	x
O=C(Nc1nc2c(s1)CCCC2)c1ccc(Br)o1	1.5µM*	1.3µM*	12µM*	2.2µM*	11µM*
Cc1ccc(/C=C(\C#N)C(=O)Nc2ccccn2)o1	8.5µM*	2.5µM*	5.2µM*	u	18µM*
COc1cc(O)cc2occ(-c3ccc(O)cc3)c(=O)c12	u	2%	17%	12%	x
Cc1ccc(S(=O)(=O)Nc2cc(=O)[nH]c(SCC(=O)Nc3cccc(C)c3)n2)cc1	19µM*	-1%	-7%	0%	x
Cc1cccnc1CCNC(=O)c1ccc(OC2CCN(Cc3ccccn3)CC2)cc1	u	28%	18%	30%	x
Cc1ccc(CNC(=O)c2cn(C)c3ccc(S(=O)(=O)N4CCC(C)CC4)cc3c2=O)cc1	-6%	x	x	x	-2%
CNC(=O)COC(=O)/C=C/c1cccc(F)c1	-1%	-2%	0%	-5%	5%
O=C(CC1Sc2ccccc2NC1=O)NCc1ccc(Cl)cc1 (stereo not given)	4%	-3%	12%	0%	-5%
CCCn1c(C(O)c2cc(OC)c(OC)c(OC)c2)nc2ccccc21 (stereo not given)	-4%	-3%	-3%	0%	x
Cc1cccc(-n2ncc3c(NC(C)C)ncnc32)c1	2.4µM*	0.89µM*	2.6µM*	3.2µM*	3.5µM*
COc1ccc(C(CC(=O)O)N2C(=O)CCC2=O)cc1 (stereo not given)	0%	-1%	-2%	0%	x
CC/C(=N\NC(=O)c1nnn(-c2nonc2N)c1-c1cccc(OC)c1)c1ccc(C)cc1	0%	-6%	-4%	-6%	x
CC(=O)Nc1ccc(C(=O)COC(=O)c2cccs2)c(F)c1	3.4µM*	3.5µM*	u	2.8µM*	x
CCN(CC)c1ccc(/C=N/Nc2nc3ccccc3[nH]2)cc1	6µM*	u	u	24%	-92%
CCOc1ccc(C(=O)Nc2nnc(S(=O)(=O)Nc3ccccc3C)s2)cc1	-10%	2%	0%	-5%	x
COC(=O)C1C(=O)c2c([nH]c(C(=O)OC3CCCC3C)c2C)CC1C (stereo not given)	2.4µM*	1.4µM*	4.6µM*	1.6µM*	11µM*
CC(C)c1ccc(Nc2nc(CC(=O)O)cs2)cc1	2.1µM*	1.4µM*	u	1.3µM*	x
CC(C)CC(=O)Nc1ccc(Oc2ccc(NC(=O)CC(C)C)cc2)cc1	9%	0%	-2%	-6%	x
Cc1cc(C(=O)NCc2cccs2)no1	3%	2%	6%	0%	-2%
Cn1nc(C(F)(F)F)c2cc(C(=O)Nc3ccc(F)cc3)sc21	-3%	-17%	-5%	-2%	x
Cc1ccc(-n2cc(CNCCCn3ccnc3C)c(-c3ccc(F)cc3)n2)cc1	24µM*	-4%	1%	-2%	x
CCc1ccccc1N(C)C(=O)c1cc2c(s1)-c1c(C)cccc1OC2	-4%	x	x	x	-11%

Assay outcomes as filed in PubChem.
